TROY signal inh: inhibitors of TROY-dependent NF-kB signaling | inhibition, % at 10 µM | actives 0.98% (n = 360,000) | Q293 LMP1-TROYcd NF-kB luciferase reporter, 4 h | AID 1347056;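 active means compounds whose plate-normalised and pattern-corrected inhibition of the luciferase reporter signal at the single screening dose is 50% or more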
TWEAK-Fn14 inh: blocks TWEAK-Fn14 interaction in a reporter cell assay. TWEAK-stimulated Fn14 reporter cells, luciferase luminescence, 8 h. inhibition, % at 10 µM. actives 2% (n = 360,000). AID 1159606; in the data active means inhibition above about 50%
HIF-2a inh: blocks HIF-2a reporter activity; 786-0 RCC cells HIF-2a reporter, luciferase luminescence, overnight; inhibition, % at 18.8 µM; actives 0.72% (n = 360,000);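 active means inhibition of the luminescence signal of 40% or more relative to plate controls, in a single-dose primary screen at 18.75 µM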
aSyn UTR inh: 5' untranslated region of α-synuclein, MLPCN primary screen. alpha-synuclein 5'UTR reporter, inhibitor activity. AID 1813. inhibition, % (tested at 7.5 µM). actives 0.82% (n = 300,000); in the data active means inhibition above about 60%; inconclusive means no clear call, values can overlap the other calls;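 further: H4 neuroglioblastoma cells stably carrying SNCA 5'UTR luciferase fusion; 0% = DMSO wells and 100% = positive control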
HSP90 refold inh: inhibitors of HSP90 luciferase refolding in rabbit reticulocyte lysate. luciferase refolding luminescence, 3 h. inhibition, % at 5.6 µM. actives 0.91% (n = 290,000);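 active means inhibition above the screen-wide mean plus 3 SD, computed separately per campaign, cut at about 16% in these data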;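 further: 0% = DMSO wells and 100% = 60 µM geldanamycin wells; inhibitors lower the luminescence because luciferase stays unfolded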
C8 TRAIL sens: sensitizes caspase-8 expressing cells to TRAIL; NB7+C8 cells + TRAIL, ATPlite viability luminescence; inhibition (viability loss, TRAIL sensitization), % at 10 µM; actives 1% (n = 360,000); AID 624354;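 active means compounds causing at least 50% loss of cell viability in the single-dose screen, relative to plate controls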
Mdm2 MdmX conf: Mdm2/MdmX (human) interaction inhibition, confirmed | shares compounds with HIF-2a inh | SaOS-2 split-luciferase Mdm2/MdmX complementation, luminescence | inhibition, % at 8 µM | actives 99% (n = 740) | AID 504601;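 active means mean inhibition of the luminescence signal across two replicates at or above 26 percent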
HIF-2a conf: confirmation of HIF-2a inhibitors | inhibition, % at 18.8 µM | actives 56% (n = 1,800) | shares compounds with HIF-2a inh | 786-0 RCC cells, HIF-2a luciferase reporter luminescence, overnight;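 active means mean inhibition across four replicates of at least 40 percent at the single tested concentration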
HIF-1a cs: HIF-1a inhibition counter-screen for HIF-2a hits; shares compounds with HIF-2a inh; MiaPaCa-2 HIF-1a luciferase reporter, desferoxamine, overnight; inhibition, % at 18.8 µM; actives 72% (n = 1,800); AID 651589;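 active means mean inhibition of the reporter signal across four replicates at the single tested dose of 50% or more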
An asterisk follows results filed as active; ? = inconclusive; nt = not tested or not shown. Shown are actives, neighbours in structure and some others; about 3.9% of the full set was active somewhere.

SMILES | TROY signal inh | TWEAK-Fn14 inh | HIF-2a inh | aSyn UTR inh | HSP90 refold inh | C8 TRAIL sens | HIF-2a conf | HIF-1a cs | others
Oc1ccc(NCc2cccs2)cc1 | 21 | -18 | 57* | 39 | 14 | 2 | 26 | 78*
COc1ccc(-c2noc(CCC(=O)Nc3cccc(C(=O)NC4CC4)c3)n2)cc1OC | -12 | -19 | -22 | nt | nt | 3 | nt | nt
CCN(CC)CCn1c2ccccc2c2nc3ccc([N+](=O)[O-])cc3cc21 | -27 | -15 | -59 | 57 | -1 | 20 | nt | nt | Mdm2 MdmX conf=83*
O=C(CCl)Nc1ccccc1Sc1ccc(Cl)cc1 | -15 | 88* | 34 | 93* | 5 | 95* | nt | nt | Mdm2 MdmX conf=103*
COc1ccc(/C=C/C(=O)c2ccc3c(c2)OCO3)cc1OC | -42 | -26 | -35 | nt | nt | 2 | nt | nt
CN(CCO)c1cc(Sc2nc3ccccc3s2)c2nonc2c1[N+](=O)[O-] | 0 | -12 | 86* | -21 | 3 | 60* | 89* | 73*
Nc1nc(=O)n(C2CCCCO2)cc1Br (stereo not drawn) | -4 | 12 | 7 | nt | nt | -1 | nt | nt
COc1ccc(/C=C2\SC(=S)N(CCCC(=O)N3CCOCC3)C2=O)cc1OC | -2 | 22 | -5 | 5 | 0 | 7 | nt | nt
Cc1sc2ncnc(Sc3nnnn3-c3ccc(Cl)cc3)c2c1C | 65* | 102* | 41* | -30 | 5 | 13 | 1 | 102* | Mdm2 MdmX conf=103*
O=C(Nc1ccccc1)NN(C(=O)CCl)c1ccccc1 | -4 | 69* | 58* | -125 | -2 | 97* | 67* | 90* | Mdm2 MdmX conf=103*
Cc1nc2cc(-c3cccc(F)c3)nn2c(C)c1CCC(=O)N1CCN(c2ccccn2)CC1 | -16 | -12 | 72* | 46 | nt | 8 | 81* | 59*
Cn1c2c(c(=O)n(C)c1=O)C(C(F)(F)F)(C(F)(F)F)N=C(c1ccc(Cl)cc1)N2 | 57* | 62* | 12 | 99* | 1 | 51* | nt | nt | Mdm2 MdmX conf=97*
CN(CC(=O)Nc1cccc(S(=O)(=O)N2CCCC2)c1)Cc1ccccc1 | 6 | -5 | 12 | nt | nt | 0 | nt | nt
CCS(=O)(=O)c1c([N+](=O)[O-])ncn1C | 7 | 18 | 13 | 8 | 3 | -1 | nt | nt
COc1ccc(C(C(=O)Nc2ccc(F)cc2)N2CCN(CC(=O)N3CCCC3)CC2)cc1 (stereo not drawn) | nt | nt | -13 | nt | nt | 10 | nt | nt
C=CCSc1nc2ccccc2n1C(=O)/C=C/c1cc(OC)c(OC)c(OC)c1 | 36 | 57* | 83* | -172 | 5 | 23 | 88* | 106*
Cc1ccc(C(=O)Cn2c(C(=O)/C=C/c3ccccc3)nc3ccccc32)cc1 | -4 | 18 | 48* | -20 | -8 | 25 | -4 | 60*
O=C(COc1ccc(S(=O)(=O)N2CCCC2)cc1)N1CCN(c2ccccc2F)CC1 | -2 | 38 | 8 | 10 | -3 | -13 | nt | nt
O=C(COC(=O)c1cccnc1Cl)NCC1CCCO1 (stereo not drawn) | -1 | -8 | 10 | 9 | -4 | -8 | nt | nt
COc1ccc(-c2cc(=O)oc3cc(OC(=O)C4CCCCC4)c(Cl)cc23)cc1 | 58* | 84* | 16 | 13 | -2 | -12 | nt | nt | Mdm2 MdmX conf=91*
COc1ccc(Oc2ccc(/C=C/C(=O)c3ccc(O)cc3)cc2[N+](=O)[O-])cc1 | 77* | 69* | 91* | -97 | 2 | -7 | 37 | 104*
COc1cccc(Cn2c(C(C)n3c(C)nc4ccccc43)nc3ccccc32)c1 (stereo not drawn) | nt | nt | 20 | nt | nt | 19 | nt | nt
COC(=O)Cc1ccc(NC(=O)c2ccc(C(C)(C)C)cc2)cc1 | 19 | 45 | 90* | 124* | 13 | 74* | 94* | 40
CCOc1ccc(-c2c(C#N)c(N)nc3sc(C(=O)c4ccccc4)c(N)c23)cc1 | 89* | 76* | 72* | 13 | 2 | -5 | 0 | 63*
O=C1Nc2ccccc2/C1=C/C(=O)c1cccs1 | 17 | 20 | 54* | -9 | 3 | 6 | 37 | 42
SMILES | TROY signal inh | TWEAK-Fn14 inh | HIF-2a inh | aSyn UTR inh | HSP90 refold inh | C8 TRAIL sens | HIF-2a conf | HIF-1a cs | others
CCCCCCCCCCCCCCCC[N+](C)(C)CC | 33 | 41 | 59* | 101* | nt | 92* | 46* | 98*
C#CC(=O)N(c1cccc(OC)c1)C(C(=O)NC1CCCC1)c1cccs1 (stereo not drawn) | 28 | 55* | 93* | 92* | 7 | 96* | 99* | 104* | Mdm2 MdmX conf=103*
Cn1nnnc1Sc1ncnc2scc(-c3ccccc3C(F)(F)F)c12 | 9 | 28 | 51* | nt | nt | -10 | 46* | 59*
Cc1ccc(-c2nnc(-c3ccccc3)o2)cc1 | -3 | 48 | -89 | -77 | 6 | 41 | nt | nt
Cn1c(=O)c2[nH]c(NN=Cc3cccc(Br)c3)nc2n(C)c1=O | 31 | 41 | -10 | nt | nt | 28 | nt | nt
COc1cc(NC(=O)c2noc3c2CCC3)c(OC)cc1Cl | -10 | -1 | 0 | -34 | -1 | -1 | nt | nt
CCCCC1Cc2[nH][nH]c(=O)c2C(c2ccc(F)cc2)O1 (stereo not drawn) | 18 | 15 | 14 | nt | nt | -2 | nt | nt
Cc1cccc(C(=O)Nc2ccc(C(=O)/C=C/c3cccnc3)cc2)c1 | -76 | 0 | 76* | -98 | 0 | 5 | -104 | 104*
Cc1ccc(F)cc1N=Cc1c(O)c2ccccc2oc1=O | 39 | 19 | -73 | 16 | 2 | -7 | nt | nt
CCOC(=O)/C(=C\c1ccc(Cl)cc1)c1nc2sc(C)c(C)c2c(=O)[nH]1 | 53* | 104* | 94* | -49 | -4 | 13 | 98* | 107*
COCCNC(=O)[C@H](CSCc1ccccc1)N1Cc2ccccc2C1=O | 44 | 4 | 48* | 1 | 0 | 15 | 14 | -6
COC(=O)[C@@]1(Sc2ccc(C)cc2)CC(=O)N(C(=O)CCc2ccccc2)[C@@H]1c1ccccc1 | 1 | 4 | -2 | nt | nt | 4 | nt | nt
Cc1ccccc1/C=C/C(=O)c1ccc([N+](=O)[O-])o1 | nt | nt | nt | 24 | nt | nt | nt | nt | Mdm2 MdmX conf=100*
Cc1nc2cc(-c3ccccc3)nn2c(C)c1CCC(=O)NCc1ccco1 | -6 | 29 | 69* | ? | 3 | 7 | 79* | 37
CCOC(=O)C(C)(C)Sc1ncnc2nc[nH]c12 | 6 | 14 | -7 | 7 | -4 | 16 | nt | nt
